Source: PubChem
The list is not random: actives were taken first. Their share in the collection is about 3.7%.
RGS4 inh: Inhibitors of Regulator of G Protein Signaling (RGS) 4: qHTS | Regulator of G-protein signaling 4 (Homo sapiens), P49798 | Transcreener GDP fluorescence polarization, RGS4-accelerated GTP hydrolysis | Potency, µM (titrated, usually from 114 µM), usual class: inhibitors | actives 0.039% (n = 390,000); also: nearly all actives have a fitted effect of over 75% in size
Target sequence (P49798 whole entry, looked up): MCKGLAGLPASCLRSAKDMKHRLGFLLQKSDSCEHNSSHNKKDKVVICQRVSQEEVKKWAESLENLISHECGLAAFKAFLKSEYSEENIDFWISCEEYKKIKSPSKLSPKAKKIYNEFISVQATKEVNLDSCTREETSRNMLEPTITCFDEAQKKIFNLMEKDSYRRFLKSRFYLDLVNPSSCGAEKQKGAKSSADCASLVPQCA
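MLSMR compounds (23 nl, pin-transferred) preincubated 10 min at room temperature with a 500nM (2x) first reagent, then RGS4 at 900nM (2x) plus Transcreener GDP mix added; fluorescence polarization (620/688 nm) read before and after 90 min at 30 °C.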
BRCA1 expr up: qHTS Assay to Identify Small Molecule Activators of BRCA1 Expression; MCF7-BRCA1-FFLuc reporter, luminescence, 48 h; response scale: scaled: vehicle 0%, 10 µM genistein 100%; Potency, µM (top dose mostly 46.1 µM), usual class: activators; actives 1.1% (n = 380,000); AID 624202, 2012; also: nearly all actives have a fitted effect of over 80% in size
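Luminescence from a BRCA1-driven firefly luciferase in MCF7 cells was the read-out, taken 15 min after substrate addition following 48 h compound exposure at 37 °C. Data were normalized to a 10 microM genistein control and DMSO vehicle.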
PTHR1 ag: qHTS for PTHR1 Agonists: Primary Screen. Parathyroid hormone/parathyroid hormone-related peptide receptor (Homo sapiens), Q03431. HEK293 GP2 PTHR1 cells, GloSensor cAMP luminescence, 1 h. Potency, µM (highest dose often 115 µM), actives largely listed as activators. actives 0.075% (n = 410,000); also: nearly all actives have a fitted effect of over 55% in size
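HEK-293-derived GP2 cells expressing PTHR1 and a GloSensor cAMP reporter, 3,000/well, plated overnight, given luciferin plus IBMX (each 0.5 mM as added) for 1 h at 37 °C, then compound for 1 h at 37 °C. Luminescence was read after 15 min at room temperature.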
DRD3 agonist: qHTS of D3 Dopamine Receptor Agonist: qHTS; D(3) dopamine receptor (Homo sapiens), P35462; D3R DiscoveRx beta-arrestin cells, luminescence, 90 min; max activation, %; actives 0.58% (n = 410,000); AID 652048, 2013; in the data active = max activation above about 30%
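Agonist-mode cell screen: cells plated at 1500/well and incubated overnight at 37 °C, then exposed to library compounds for 90 min at 37 °C. Detection reagent was added for 30–60 min at room temperature, and luminescence was read.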
D3 antag: qHTS of D3 Dopamine Receptor Antagonist: qHTS; actives 2.5% (n = 360,000); AID 652054, 2013; D3R cells, DiscoveRx beta-arrestin luminescence, antagonist mode; hits give low values; D(3) dopamine receptor (Homo sapiens), P35462; max response, negative = inhibition, %; in the data active = max response below about -50%; inconclusive = no clear call, values can overlap the other calls
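Cells plated overnight at 1500 cells/well, then exposed to library compounds with dopamine controls for 90 minutes at 37 degrees C. DiscoveRx reagent added for 30–60 minutes at room temperature; luminescence read, quantitative HTS format.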
B2AR arrestin: qHTS assay of beta-arrestin-biased ligands of beta2-adrenergic receptor; Beta-2 adrenergic receptor (Homo sapiens), P07550; beta-arrestin recruitment to beta2AR, cell-based reporter; Potency, µM (series often up to 46.1 µM), actives largely listed as activators; actives 0.02% (n = 330,000); AID 492947, 2010; also: nearly all actives have a fitted effect of over 65% in size
Target sequence (P07550 whole entry, looked up): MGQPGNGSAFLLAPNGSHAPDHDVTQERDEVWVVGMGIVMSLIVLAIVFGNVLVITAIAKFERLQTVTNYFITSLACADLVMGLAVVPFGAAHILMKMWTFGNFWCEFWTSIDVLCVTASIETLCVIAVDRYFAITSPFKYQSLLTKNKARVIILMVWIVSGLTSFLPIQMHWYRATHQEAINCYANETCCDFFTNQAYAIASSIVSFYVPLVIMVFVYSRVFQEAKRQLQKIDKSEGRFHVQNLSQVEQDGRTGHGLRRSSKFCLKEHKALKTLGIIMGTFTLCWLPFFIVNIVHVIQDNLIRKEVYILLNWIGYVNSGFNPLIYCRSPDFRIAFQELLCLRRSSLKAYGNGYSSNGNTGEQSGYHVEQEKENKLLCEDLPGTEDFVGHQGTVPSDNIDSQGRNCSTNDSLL
Each line names hits and unclear results; the compound was inactive in the other large screens. Unless noted, calls follow the shape of the dose curve; as a rule, active = well fitted curve in the direction sought with a large enough effect; inconclusive = small, poorly fitted or top-dose-only effect, or another doubt; inactive = no such curve, though single readings can be large; an effect the other way counts as inactive or inconclusive.

COc1ccc2oc(=O)cc(CN3CCN(C(=O)c4ccccc4Br)CC3)c2c1	none (no result: BRCA1 expr up, D3 antag, B2AR arrestin)
c1ccc(CSc2nnc(-c3ccco3)o2)cc1	none
Cc1ccc(OCC(=O)N2CCc3ccccc32)cc1	BRCA1 expr up inconclusive
O=c1c2ccccc2oc2ccc(NCCCN3CCOCC3)cc12	BRCA1 expr up inconclusive
O=C(Cc1ccc(NC(=O)C2CCN(C(=O)C3CCC3)CC2)cc1)Nc1cccc(C(=O)N2CCCCC2)c1	none (no result: B2AR arrestin)
FC(F)(F)c1cccc(N2CCN(CC3CC=CCC3)CC2)c1 (stereo not given)	D3 antag -65.6
O=C(c1ccccc1Cl)N(Cc1ccco1)Cc1ccco1	none (no result: BRCA1 expr up, D3 antag, B2AR arrestin)
CN1CCN(c2ccc(NC(=O)c3ccc(C#N)cc3F)cc2Cl)CC1	D3 antag -56.9
COc1ccc(NC(=O)CC2CC3CCC2C3)cn1 (stereo not given)	BRCA1 expr up 13µM
CCOC(=O)c1cccc(OCC(O)CNCCOc2ccccc2F)c1 (stereo not given)	D3 antag -55
O=C1OCCN1CCN(CN1C(=O)CCC1=O)CN1C(=O)CCC1=O	D3 antag -56.8
CN(C)n1cnc2ccsc2c1=O	none
CC1CCC/C(=N\NC(=O)Nc2ccccc2)C1 (stereo not given)	none
O=C(c1ccc([N+](=O)[O-])cc1)n1nc(-c2ccccc2)nc1NCc1ccccc1	none
CC1CCCN(S(=O)(=O)c2ccc(S(=O)(=O)NC(C)c3cccs3)cc2)C1 (stereo not given)	none
O=C(Nc1nc(-c2cccnc2)cs1)c1cccc([N+](=O)[O-])c1	none
O=C(O)CSc1nnc(-c2cccc(S(=O)(=O)N3CCOCC3)c2)n1-c1cccc(Cl)c1	none
CC1(NC(=O)Nc2cccc(Br)c2)CCS(=O)(=O)C1 (stereo not given)	none
CCOC(=O)C1CCCN(C(=O)CSCc2ccccc2)C1 (stereo not given)	none
COc1ccccc1N1CCN(CCC(=O)Nc2ccc3c(c2)OCO3)CC1	D3 antag -90
COc1cc(C(C)=O)ccc1OCCN1CCC(Cc2ccccc2)CC1	D3 antag -77.2
CCCc1ccc(OCC(=O)Nc2sc3c(c2C(=O)OCC)CCC(C(C)(C)C)C3)cc1 (stereo not given)	none (no result: BRCA1 expr up, D3 antag, B2AR arrestin)
CCOc1ccc(NC(=O)c2ccc3nccnc3c2)cc1	none
CC(C)(C=O)C1=CC(=O)c2ccccc2C1=O	D3 antag -111
COc1ccc2nc(NC(=O)CN3CCOCC3)sc2c1	none
CCc1ccc(NC(=O)CN2CCc3ccccc3C2)cc1	D3 antag -65
CC(C)N(CCCNC(=O)c1ccc(CS(=O)(=O)c2c(Cl)cccc2Cl)o1)Cc1ccccc1	D3 antag -56
CCc1ccc(OCC(=O)O/N=C(\N)c2ccncc2)c(Br)c1	BRCA1 expr up inconclusive
Cc1ccccc1-c1nnc(SCc2ccccc2F)o1	BRCA1 expr up inconclusive
CC(=O)Nc1ccc(NC2=C(Cl)C(=O)c3ccccc3C2=O)cc1	D3 antag -102
COc1ccccc1N1CCN(Cc2ccsc2)CC1	D3 antag -92
Oc1c(Cl)cc(Cl)cc1C=Nc1ccc2c(c1)OCCO2	D3 antag -52
COc1cc(OC)cc(-c2nc3ccccc3c(=O)n2OC(=O)c2ccccc2C)c1	DRD3 agonist 34
Cc1ccc(SCC(=O)Nc2ccc(N3CCN(C)CC3)c(F)c2)cc1	BRCA1 expr up inconclusive, D3 antag -53
CC(=O)Nc1cccc(N2C(=O)CC(N3CCC(C(=O)N4CCCCC4)CC3)C2=O)c1 (stereo not given)	D3 antag -59
O=C1c2ccccc2NC(c2ccccn2)N1c1ccc(Cl)cc1 (stereo not given)	BRCA1 expr up 11.2µM
Cc1ccc(-n2ncc3c(NCc4ccccc4)ncnc32)cc1C	none (no result: BRCA1 expr up, D3 antag, B2AR arrestin)
O=c1c([N+](=O)[O-])c(NCCN2CCCCCC2)c2ccccc2n1-c1ccccc1	D3 antag -98
OC(CCCN1CCCCC1)(c1ccccc1)c1ccc(C(F)(F)F)cc1 (stereo not given)	D3 antag -99.2 (no result: B2AR arrestin)
CN(C)C1(CNC(=O)c2cccc(S(=O)(=O)NCc3ccccc3)c2)CCCCC1	PTHR1 ag 32µM
CCOC(=O)C1=C(c2ccccc2)N=c2s/c(=C\c3ccc(O)cc3)c(=O)n2C1c1cccs1 (stereo not given)	D3 antag -57
CCCCCCCCNCCS(=O)(=O)NCc1ccc(OC)cc1	D3 antag -63 (no result: B2AR arrestin)
Cc1ccc2c(c1)C(=O)C(=O)N2Cc1ccc(Cl)cc1	D3 antag -64
CCC(C)c1ccc(OCC(=O)Nc2cccc(-c3nc4ncccc4o3)c2)cc1 (stereo not given)	none (no result: BRCA1 expr up, D3 antag, B2AR arrestin)
COc1ccccc1N1CCN(CCCN2CC(=O)N3CCCCC3C2=O)CC1 (stereo not given)	D3 antag -53 (no result: B2AR arrestin)
CCc1cc2cccc(C)c2nc1SCC(=O)c1ccc(NC(C)=O)cc1	DRD3 agonist 81
CCCCc1ccc(-c2csc(/C(C#N)=C\c3ccco3)n2)cc1	BRCA1 expr up 10µM
CCCCN(CC(=O)NC1CC1)S(=O)(=O)c1ccc(OCC)cc1	none
CCN1CCCC1CNC(=O)c1[nH]c2ccc(OC)cc2c1C (stereo not given)	D3 antag -61
Cc1cc(OCc2cc(C(=O)NCc3csc(C(C)C)n3)no2)cc(C)c1Cl	none
Cc1ccc(S(=O)(=O)N2C[C@H]3C(=O)C[C@@H](c4ccccc4)N(S(=O)(=O)c4ccccc4C)[C@H]3C[C@H]2c2ccccc2)cc1	none (no result: RGS4 inh, B2AR arrestin)
COc1ccc(CN2C(=O)C(C)Nc3ncnc(N4CCN(c5ccccn5)CC4)c32)cc1 (stereo not given)	D3 antag -149
O=C(c1cccc(S(=O)(=O)Nc2ccccc2Cl)c1)N1CCC1	D3 antag -59
CCC(CC)C(=O)Nc1cccc(/C(C)=N/NC(=O)c2c(Br)cnn2C)c1	D3 antag -51
CCOc1ccc(/C=N/OCC(=O)Nc2ccc(OCc3ccccc3)cc2)cc1OC	BRCA1 expr up 7.9µM
Cc1cc(C)cc(C(=O)n2nc(C)c(S(=O)(=O)N3CCCCCC3)c2C)c1	none (no result: D3 antag, B2AR arrestin)
N=C1S/C(=C\c2ccccc2F)C(=O)N1c1ccc(F)cc1	none
CCCCC(=O)Nc1ccccc1CC	D3 antag -65
O=c1[nH]ncc2c3ccccc3n(Cc3ccccc3F)c12	D3 antag -60
